# Screens as filed in PubChem.
# In the library only some 8.1% were active in any assay of this set; here they are far more common.
# Shh pathway inh: Sonic Hedgehog pathway inhibition; Shh-LIGHT2 Gli-luciferase reporter, 30 h; inhibition, % (concentration not given with the values); 2.1% of 22,000 active; AID 2313;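 active means mean inhibition across valid replicates above about 65%, limit read from the data; inconclusive means mean under the limit, yet half or more replicates past it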;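 further: pathway switched on by Shh-conditioned medium diluted 1 in 25 in low serum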
# NOMO-1 viab: STK33 inhibitor candidate reducing NOMO-1 cell viability; NOMO-1 AML viability, CellTiter-Glo luminescence, 72 h; inhibition, % (test concentration not listed); 7.5% of 37,000 active; AID 2330; in the data active means inhibition above about 80%; inconclusive means no clear call, values can overlap the other calls
# PD-1 reverse act: activators reversing PD-1 mediated T-cell inhibition. activation, % (concentration not given with the values). 29,000 tested, under 10 active. primary human CD4 T cells, PD-L1 beads, CellTiter-Glo 96 h; call rule not given here;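 further: 0% = median vehicle wells and 100% = positive control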
# MITF inhib: inhibitors of MITF; inhibition, % (no concentration beside the values); TRPM1 promoter luciferase, luminescence, 24 h; 0.28% of 37,000 active; AID 2240; in the data active means inhibition above about 85%; inconclusive means no clear call, values can overlap the other calls; inactive means below about 68%;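 further: human melanocyte line stably carrying TRPM1 promoter luciferase reporter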
# * = called active by the depositor; ? = inconclusive; . = not tested or not shown; ! = not active in a repeat.
SMILES,Shh pathway inh,NOMO-1 viab,PD-1 reverse act,MITF inhib
Cc1nc(-c2cc(C#N)c(SCCNC(=O)c3ccc(Cl)cc3Cl)nc2C)cs1,30.4,42.4,0.9,6.8
C#C[C@]1(O)CCC2C3CCc4cc(O)ccc4C3CC[C@@]21C (stereo partly specified),-27.2,106.9*,.,17.6
C[C@H](CO)N1C[C@H](C)[C@@H](CN(C)Cc2ccc(C(=O)O)cc2)Oc2c(NC(=O)c3nc4ccccc4s3)cccc2C1=O,27.9,18.3,-1.3,12.2
CC(C)(O)C1Cc2cc(CCc3cc(O)cc(O)c3)ccc2O1 (stereo unspecified),28.0,6.2,0.8,18.2
CC(C)OC(=O)C1C2C=CC3(CN(Cc4ccco4)C(=O)C13)O2 (stereo unspecified),.,10.2,2.9,-11.9
CC(C)(C)c1ccc(-c2[nH]nc(NS(=O)(=O)c3ccccc3)c2Br)cc1,95.2*,?,-0.1,12.9
CCOC(=O)c1ccc(NC(=O)Cn2nc(C)c([N+](=O)[O-])c2C)cc1,.,-7.9,2.5,-10.6
C[C@@H]1CN([C@@H](C)CO)C(=O)c2cc(NC(=O)Nc3ccccc3)ccc2O[C@@H]1CN(C)Cc1ccc(Cl)c(Cl)c1,38.8,111.7*,0.3,33.8
C[C@H](CO)N1C[C@H](C)[C@@H](CN(C)Cc2ccc(Cl)c(Cl)c2)Oc2c(NC(=O)c3ccc(-c4nccs4)cc3)cccc2C1=O,60.0,115.7*,-9.1,58.1
COC(=O)COc1cccc(NC(=O)c2ccccc2I)c1,.,109.6*,.,0.4
Oc1cc(C2CCCCC2)cc(C2CCCCC2)c1,.,137.2*,-7.1,40.4
C[C@H]1CN([C@@H](C)CO)C(=O)c2cccc(NC(=O)c3nc4ccccc4s3)c2O[C@@H]1CN(C)C(=O)Nc1ccc(C(F)(F)F)cc1,-3.3,32.9,.,9.5
C[C@H](CO)N1C[C@H](C)[C@H](CN(C)CC2CC2)Oc2c(NC(=O)NC3CCCCC3)cccc2C1=O,-12.7,11.2,2.2,-6.8
COc1ccc2c(c1)CCC1C2CCC2(C)C1C[C@@H](O)C2O (stereo partly specified),19.5,3.7,.,-23.6
C[C@H]1CN([C@@H](C)CO)C(=O)c2cc(NC(=O)Nc3ccc4c(c3)OCO4)ccc2O[C@@H]1CN(C)Cc1ccc(-c2ccccc2)cc1,8.8,111.8*,0.2,9.5
COc1ccc(NC(=O)Nc2cccc3c2O[C@@H](CN(C)C(=O)Nc2ccc4c(c2)OCO4)[C@H](C)CN([C@H](C)CO)C3=O)cc1,-6.6,-10.9,0.3,-5.7
C[C@@H]1CN([C@H](C)CO)C(=O)c2cc(NC(=O)Nc3ccccc3)ccc2O[C@@H]1CN(C)Cc1ccc(C(F)(F)F)cc1,.,57.7,0.6,22.5
C[C@@H]1CCCCO[C@@H](CN(C)Cc2ccc(Cl)c(Cl)c2)[C@@H](C)CN([C@H](C)CO)C(=O)c2cc(NS(=O)(=O)c3ccc(F)cc3)ccc2O1,-48.3,99.5*,-4.7,19.6
Cc1ccccc1C1CC(=O)c2c(ccc3ccccc23)N1 (stereo unspecified),41.0,139.7*,-1.7,53.3
C[C@H](CO)N1C[C@H](C)[C@@H](CN(C)Cc2ccc3c(c2)OCO3)Oc2ccc(NC(=O)CCCCCC(=O)Nc3ccccc3N)cc2C1=O,.,-18.7,1.2,-3.8
CC(C)NC(=O)N(C)C[C@H]1Oc2c(NC(=O)NC3CCCCC3)cccc2C(=O)N([C@H](C)CO)C[C@H]1C,68.6*,-7.0,0.5,1.9
COc1cc2c(cc1O)CCC1C2CC[C@@]2(C)C1CC[C@@H]2O (stereo partly specified),90.7*,97.4*,-8.7,19.0
Cc1ccc(S(=O)(=O)N(C)C[C@H]2Oc3ccc(NC(=O)Nc4ccc(C(F)(F)F)cc4)cc3CC(=O)N([C@@H](C)CO)C[C@@H]2C)cc1,-1.6,25.7,-0.4,16.3
CC(C)NC(=O)Nc1ccc2c(c1)CC(=O)N([C@@H](C)CO)C[C@H](C)[C@H](CN(C)C(=O)Nc1ccc3c(c1)OCO3)O2,65.3*,-16.7,0.9,-5.7
O=C(O)CCc1nn2c3ccccc3n(Cc3ccccc3)c2nc1=O,.,-3.8,1.1,-6.8
SMILES,Shh pathway inh,NOMO-1 viab,PD-1 reverse act,MITF inhib
C[C@@H]1CN([C@H](C)CO)C(=O)Cc2cc(NC(=O)Nc3ccc4c(c3)OCO4)ccc2O[C@H]1CN(C)S(=O)(=O)c1ccc(F)cc1,-15.5,18.4,-0.6,3.4
C=C1C(=O)O[C@H]2C1CC[C@@](C)(O)[C@@H]1C[C@H](O)C(=C)[C@@H]12 (stereo partly specified),38.8,.,.,.
C[C@H](CO)N1C[C@H](C)[C@@H](CN(C)Cc2ccc(-c3ccccc3)cc2)Oc2ccc(NC(=O)Nc3ccc4c(c3)OCO4)cc2C1=O,-7.2,120.3*,-0.2,-7.2
COc1ccccc1CC(=O)Nc1ccc(-c2noc(-c3ccc(OC)c(OC)c3)n2)cc1,.,43.9,0.1,-25.9
CC(=O)Nc1ccc(OCC(O)CNC(C)C)cc1 (stereo unspecified),-6.9,1.2,.,18.1
O=C(Nc1cc(S(=O)(=O)c2ccccc2)cs1)c1ccc(Cl)cc1,4.3,92.4*,-0.3,45.4
c1ccc(N=C(Nc2ccccc2)Nc2ccccc2)cc1,-24.1,88.7*,-1.2,-8.2
CCC(=O)Nc1ccc(OCc2nc3ccccc3s2)cc1,.,-6.9,.,38.2
